# A collection of fitness landscapes (doi:10.1016/j.celrep.2020.107928)
# In all, about 81,000 sequences were measured (“one-hybrid fitness for binding NBS DNA”: median about -0.1, highest 2% from about 0.36 on). This is one part of a sample in which the highest values are shown more often than they occur.
# B1: Caulobacter ParB omega fusion; a variant is named by its letters at X, in order, B8GW30 (parent)
# chain: MESVVVGEPGMSEGRRGLGRGLSALLGEVDAAPAQAPGEQLGGSREAPIEILQRNPDQPRRTFREEDLEDLSNSIREKGVLQPILVRPSPDTAGEYQIVAGERAWRAAQRAGLKTVPIMVRELDDLAVLEIGIIENVQRADLNVLEEALSYKVLMEKFERTQENIAQTIGKSXSHVANXMRLLXLPDEVQSYLVSGELTAXHARAIAAAADPVALAKQIIEGGLSVRETEALARKAPNLSAGKSKGGRPPRVKDTDTQALESDLSSVLGLDVSIDHRGSTGTLTITYATLEQLDDLCNRLTRGI
# Variants of: B1
# Experiment: one-hybrid fitness for binding NBS DNA (the Noc-binding site; scaled: cognate 1, non-cognate 0); higher = stronger binding
# Conditions: with NBS DNA site
# How it was run: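 Fitness here means the log change in variant-to-wild-type read ratio between plasmids sequenced before and after selection. That scale was set so cognate equals 1 and non-cognate equals 0. The selection was a bacterial one-hybrid screen of Caulobacter ParB libraries, four specificity codons randomised, in E. coli USO carrying a HIS3 reporter with the site 19 bp from the promoter, grown 48 hours at 37°C on M9-minus-histidine with 0.1 mM IPTG and 5 mM 3-AT.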
row,Variant,one-hybrid fitness for binding NBS DNA
1,DVAM,≤ 0.2
2,FLSS,≤ 0.2
3,SKYT,≤ 0.2
4,PHGE,≤ 0.2
5,KVPL,≤ 0.2
6,QVKY,0.383
7,QVKP,≤ 0.2
8,QVKQ,0.241
9,QVKT,0.564
10,QVKH,0.38
11,QVVT,0.248
12,QVVY,≤ 0.2
13,QVKM,0.229
14,QVYY,≤ 0.2
15,QVKS,0.49
16,QVKN,≤ 0.2
17,QVKD,≤ 0.2
18,MVLL,≤ 0.2
19,KYVG,≤ 0.2
20,NCLS,≤ 0.2
21,FLLI,≤ 0.2
22,SFTN,≤ 0.2
23,QSWH,≤ 0.2
24,PPWR,≤ 0.2
25,RQTH,≤ 0.2

row,Variant,one-hybrid fitness for binding NBS DNA
1,RQTD,≤ 0.2
2,RQTP,≤ 0.2
3,RQTT,0.487
4,RQTQ,≤ 0.2
5,RQTN,≤ 0.2
6,RQTR,0.497
7,RQTM,≤ 0.2
8,RQTS,0.436
9,KQNL,≤ 0.2
10,SITL,≤ 0.2
11,CLCV,≤ 0.2
12,LGTW,≤ 0.2
13,DDVR,≤ 0.2
14,LTIS,≤ 0.2
15,VYRA,≤ 0.2
16,IHWG,≤ 0.2
17,RKCM,≤ 0.2
18,RKQH,≤ 0.2
19,RKRT,0.676
20,RKRQ,0.246
21,RKCQ,≤ 0.2
22,RKQT,0.606
23,RSLT,0.292
24,RKRG,0.238
25,RKCT,0.583

row,Variant,one-hybrid fitness for binding NBS DNA
1,RCLT,0.436
2,RKQP,≤ 0.2
3,RPLT,≤ 0.2
4,YFSE,≤ 0.2
5,GPRA,≤ 0.2
6,PFTR,≤ 0.2
7,YKRA,≤ 0.2
8,NSHG,≤ 0.2
9,NIIS,≤ 0.2
10,GQRS,≤ 0.2
11,NYVI,≤ 0.2
12,EAFS,≤ 0.2
13,LCHL,≤ 0.2
14,RKNT,0.698
15,RIWT,0.279
16,RKNQ,≤ 0.2
17,RKGQ,≤ 0.2
18,RTLY,≤ 0.2
19,RKNG,≤ 0.2
20,RKGM,0.218
21,RTLT,0.461
22,RFWT,≤ 0.2
23,RTLP,≤ 0.2
24,RKGT,0.649
25,RKWT,0.456

row,Variant,one-hybrid fitness for binding NBS DNA
1,RNGC,≤ 0.2
2,RYHW,≤ 0.2
3,PRPF,≤ 0.2
4,RYAS,0.342
5,NTFG,≤ 0.2
6,PTNR,≤ 0.2
7,VRMT,≤ 0.2
8,RKLK,≤ 0.2
9,RKSC,0.273
10,RKPT,0.236
11,RKST,0.639
12,RKLY,≤ 0.2
13,RKDT,0.498
14,RKSF,≤ 0.2
15,RKYT,0.643
16,RKDF,≤ 0.2
17,RKLT,0.579
18,RKIT,0.361
19,IDAR,≤ 0.2
20,TMSR,≤ 0.2
21,SFKS,≤ 0.2
22,WVLY,≤ 0.2
23,SIAR,≤ 0.2
24,RKVI,≤ 0.2
25,KPTD,≤ 0.2

row,Variant,one-hybrid fitness for binding NBS DNA
1,SPSM,≤ 0.2
2,RVWC,≤ 0.2
3,RSWT,0.215
4,RPWT,≤ 0.2
5,RKHH,0.245
6,RCWT,0.418
7,RKHP,≤ 0.2
8,RKHT,0.645
9,NLDC,≤ 0.2
10,PTPS,≤ 0.2
11,QRQF,0.323
12,QREQ,≤ 0.2
13,QSQM,≤ 0.2
14,QHQH,≤ 0.2
15,QLQQ,≤ 0.2
16,QRQH,0.544
17,QCQH,0.222
18,QCQM,≤ 0.2
19,QRQC,0.362
20,QRQM,0.395
21,QRQQ,0.397
22,QRQN,0.402
23,WQMR,≤ 0.2
24,TQQR,≤ 0.2
25,EVHL,≤ 0.2

row,Variant,one-hybrid fitness for binding NBS DNA
1,DGGN,≤ 0.2
2,RFYH,≤ 0.2
3,ATCR,≤ 0.2
4,LYYL,≤ 0.2
5,KGWY,≤ 0.2
6,YQPD,≤ 0.2
7,QRQS,0.688
8,QRQP,0.222
9,QRQD,0.228
10,NYIC,≤ 0.2
11,TPDF,≤ 0.2
12,QTTP,≤ 0.2
13,QTTH,0.385
14,QTTC,0.223
15,QTTS,0.528
16,QTTN,0.236
17,QTTD,≤ 0.2
18,DYIR,≤ 0.2
19,VVWY,≤ 0.2
20,HIDC,≤ 0.2
21,RCWS,0.388
22,RSWS,0.238
23,RPWS,≤ 0.2
24,RKWS,0.467
25,RKRN,0.258

row,Variant,one-hybrid fitness for binding NBS DNA
1,RKYS,0.562
2,RKRS,0.666
3,RKWN,≤ 0.2
4,RKWD,≤ 0.2
5,RKRP,≤ 0.2
6,RKYP,≤ 0.2
7,RKYD,≤ 0.2
8,VTLY,≤ 0.2
9,TYNS,≤ 0.2
10,QTTI,≤ 0.2
11,HNLL,≤ 0.2
12,CGRS,≤ 0.2
13,WGSW,≤ 0.2
14,SGTG,≤ 0.2
15,DHMC,≤ 0.2
16,QRPE,≤ 0.2
17,EVQC,≤ 0.2
18,LFWV,≤ 0.2
19,RKRH,0.429
20,RKDH,0.401
21,RKNH,0.335
22,RKIR,0.384
23,RKIS,0.403
24,RKYH,0.228
25,RPIR,≤ 0.2

row,Variant,one-hybrid fitness for binding NBS DNA
1,RKPS,≤ 0.2
2,RKIP,≤ 0.2
3,RKPR,≤ 0.2
4,RKDN,≤ 0.2
5,RKRD,≤ 0.2
6,SRFC,≤ 0.2
7,FDKC,≤ 0.2
8,SRTT,≤ 0.2
9,PLES,≤ 0.2
10,WGAE,≤ 0.2
11,WTLY,≤ 0.2
12,RKLD,≤ 0.2
13,RKLS,0.496
14,RKLP,≤ 0.2
15,ISNA,≤ 0.2
16,YLVK,≤ 0.2
17,QWGI,≤ 0.2
18,QPDA,≤ 0.2
19,QHNA,0.294
20,QANA,0.257
21,QRDA,0.394
22,QRNA,0.632
